Source: the supplement of paper PMC6522484
± gives the standard deviation of the averaged measurements.

Assays:
[1] = system: DLD1; test: cell viability (CellTiter-Glo) relative to plate median (fraction of plate median); higher = more viable cells; conditions: 5 µM; treatment time 24 h; reporter: 7TFP
Procedure, shortened: (§1)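 Per-well firefly luciferase or CellTiterGlo luminescence, normalised to the plate median, is what is reported. It was measured in colorectal cancer cells with stable lentiviral TCF/Wnt firefly luciferase reporters after a 24 h treatment with library compounds at a final 5 µM. The mean of two independent replicates is given.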

[2] = system: HCT116; test: as above; conditions: 5 µM; treatment time 24 h; reporter: TCF4/Wnt
Procedure, shortened: as §1

[3] = system: SW480; test: as above; conditions: 5 µM; treatment time 24 h; reporter: 7TFP
Procedure, shortened: as §1

[4] = system: DLD1; test: TCF/Wnt firefly luciferase reporter signal relative to plate median (fraction of plate median); higher = higher Wnt reporter signal; conditions: 5 µM; treatment time 24 h; reporter: 7TFP
Procedure, shortened: as §1

[5] = system: SW480; test: as above; conditions: 5 µM; treatment time 24 h; reporter: 7TFP
Procedure, shortened: as §1

Compound | cell viability [1] | cell viability [2] | cell viability [3] | TCF/Wnt firefly luciferase reporter signal [4] | TCF/Wnt firefly luciferase reporter signal [5]
CN(C)[C@@H]1C(O)=C(C(N)=O)C(=O)[C@@]2(O)C(O)=C3C(=O)c4c(O)ccc(Cl)c4[C@@H](O)[C@H]3C[C@@H]12 | 0.943 ± 0.025 | 0.96 ± 0.071 | 0.959 ± 0.0085 | 0.924 ± 0.067 | 0.983 ± 0.039
CCN1CCCC1CNC(=O)c1cc(S(N)(=O)=O)ccc1OC (stereo not given) | 0.985 ± 0.064 | 0.954 ± 0.023 | 1.02 ± 0.071 | 1.06 ± 0.22 | 0.959 ± 0.072
CC[C@H]1OC(=O)[C@H](C)C(=O)[C@H](C)[C@@H](O[C@@H]2O[C@H](C)C[C@H](N(C)C)[C@H]2O)[C@](C)(OC)C[C@@H](C)C(=O)[C@H](C)[C@H]2N(CCCCn3cnc(-c4cccnc4)c3)C(=O)O[C@]12C | 0.997 ± 0.018 | 0.968 ± 0.1 | 1.02 ± 0.04 | 1.07 ± 0.05 | 1.07 ± 0.035
CC(=O)N(O)CCCCCNC(=O)CC(O)(CC(=O)NCCCCCN(O)C(C)=O)C(=O)O [Arthrobactin] | 0.989 ± 0.03 | 1.06 ± 0.057 | 1.03 ± 0.049 | 0.976 ± 0.12 | 1.06 ± 0.028
N[C@@H](Cc1cc(I)c(Oc2ccc(O)c(I)c2)c(I)c1)C(=O)O [LIOTHYRONINE (L- isomer) SODIUM] | 0.994 ± 0.093 | 1.04 ± 0.091 | 1.11 ± 0.064 | 1.14 ± 0.17 | 1.055 ± 0.0071
CC(C)NNC(=O)c1ccncc1 | 1.02 ± 0.029 | 0.992 ± 0.054 | 1 ± 0.083 | 1.07 ± 0.042 | 1.01 ± 0.021
Cc1cc(N)c2ccccc2[n+]1CCCCCCCCCC[n+]1c(C)cc(N)c2ccccc21 | 0.995 ± 0.092 | 0.907 ± 0.042 | 0.989 ± 0.087 | 0.751 ± 0.18 | 0.793 ± 0.11
O=C(Oc1cccc2cccnc12)c1ccccc1 | 0.999 ± 0.044 | 0.891 ± 0.029 | 1.03 ± 0.035 | 0.856 ± 0.071 | 0.871 ± 0.025
CCCc1nc2c(C)cc(-c3nc4ccccc4n3C)cc2n1Cc1ccc(-c2ccccc2C(=O)O)cc1 | 0.975 ± 0.12 | 0.992 ± 0.054 | 1.01 ± 0.021 | 0.98 ± 0.028 | 1 ± 0.021
CCCCC[C@H](CC(=O)NO)C(=O)N[C@H](C(=O)N1CCC[C@H]1CO)C(C)C | 0.951 ± 0.0042 | 0.932 ± 0.057 | 0.9655 ± 0.00071 | 1 ± 0.05 | 1.16 ± 0.035
CC(C)C[C@@H](NC(=O)[C@H](C)NC(=O)CNC(=O)[C@@H](NC=O)C(C)C)C(=O)N[C@@H](C)C(=O)N[C@@H](C(=O)N[C@H](C(=O)N[C@H](C(=O)N[C@@H](Cc1c[nH]c2ccccc12)C(=O)N[C@H](CC(C)C)C(=O)N[C@@H](Cc1c[nH]c2ccccc12)C(=O)N[C@H](CC(C)C)C(=O)N[C@@H](Cc1c[nH]c2ccccc12)C(=O)N[C@H](CC(C)C)C(=O)N[C@@H](Cc1c[nH]c2ccccc12)C(=O)NCCO)C(C)C)C(C)C)C(C)C | 0.939 ± 0.13 | 0.903 ± 0.061 | 0.613 ± 0.072 | 0.885 ± 0.043 | 0.488 ± 0.077
COc1cc(C)c(C(=O)O)c(O)c1 | 1.05 ± 0.014 | 1.11 ± 0.14 | 1 ± 0.037 | 0.924 ± 0.0085 | 0.986 ± 0.02
Nc1c2c(nc3ccccc13)CCCC2 | 1.04 | 0.997 ± 0.018 | 0.946 ± 0.014 | 0.999 ± 0.016 | 0.943 ± 0.015
C[C@@H]1NC(=O)[C@@H](N)CNC(=O)[C@H](C2CCNC(=N)N2)NC(=O)/C(=C/NC(N)=O)NC(=O)[C@H](CNC(=O)CC(N)CCCN)NC1=O.N=C1NCC[C@H]([C@@H]2NC(=O)/C(=C/NC(N)=O)NC(=O)[C@H](CNC(=O)C[C@@H](N)CCCN)NC(=O)[C@H](CO)NC(=O)[C@@H](N)CNC2=O)N1 | 1.03 ± 0.052 | 0.993 ± 0.081 | 0.996 ± 0.076 | 0.816 ± 0.0071 | 0.871 ± 0.093
COC1=C(O)C(=O)c2c(cc3oc(C(C)=O)c(O)c3c2O)C1=O | 1.03 ± 0.055 | 1.07 ± 0.064 | 0.985 ± 0.064 | 1.05 ± 0.11 | 0.949 ± 0.027
C[C@]12CC[C@H]3C(=CCc4cc(O)ccc43)[C@@H]1CCC2=O | 0.902 ± 0.086 | 0.869 ± 0.16 | 1.01 ± 0.031 | 1.07 ± 0.25 | 0.98 ± 0.057
Cc1cc(C(C)(C)C)c(O)c(C(C)(C)C)c1 | 0.926 ± 0.054 | 0.925 ± 0.057 | 1.004 ± 0.0092 | 1.04 ± 0.09 | 0.969 ± 0.011
CN(C)CCOC(C)(c1ccccc1)c1ccccn1 (stereo not given) | 1.1 ± 0.2 | 0.947 ± 0.1 | 1.04 ± 0.042 | 0.999 ± 0.016 | 1.04 ± 0.014
CC1(C)O[C@H]2[C@H](O)C[C@](O)(C(N)=O)C[C@H]2O1 | 1.08 ± 0.035 | 1.17 ± 0.15 | 1.09 ± 0.021 | 1.07 ± 0.15 | 0.916 ± 0.055
CC(C)C[C@H](NC(=O)[C@@H]1CCCN1)C(=O)N1CCNC(=O)C1=O [Prolyl-leucyl-diketopiperazine] | 1.02 ± 0.035 | 0.993 ± 0.011 | 0.984 ± 0.0042 | 1.04 ± 0.13 | 1.025 ± 0.0071
CC(=O)O[C@H]1CC[C@@]2(C)[C@@H](CC[C@@H]3[C@@H]2CC(=O)[C@]2(C)[C@@H]4[C@H](C[C@@H]32)O[C@]2(CC[C@@H](C)CO2)[C@H]4C)C1 | 0.907 ± 0.018 | 0.934 ± 0.047 | 0.9615 ± 0.0035 | 0.858 ± 0.038 | 0.995 ± 0.16
O=C(CCCCC(=O)Nc1c(I)cc(I)c(C(=O)O)c1I)Nc1c(I)cc(I)c(C(=O)O)c1I | 1.05 | 1.08 ± 0.16 | 1.01 ± 0.03 | 1.05 ± 0.028 | 1.06 ± 0.021
CC(C)=CCc1c(O)cc2oc(C)cc(=O)c2c1O | 1 ± 0.036 | 0.981 ± 0.055 | 1 ± 0.024 | 0.869 ± 0.15 | 0.943 ± 0.095
Nc1c2c(nc3ccccc13)CCCC2O (stereo not given) | 1.01 ± 0.018 | 1.12 ± 0.028 | 0.954 ± 0.021 | 0.932 ± 0.016 | 0.931 ± 0.03
C[C@@H]1C[C@H]2O[C@@H]2/C=C\C=C\C(=O)Cc2c(Cl)c(O)cc(O)c2C(=O)O1 [Radicicol] | 1.07 ± 0.035 | 0.802 ± 0.086 | 1.07 ± 0.099 | 0.898 ± 0.16 | 0.785 ± 0.035
C[n+]1cc2c3c(ccc2c2ccc4cc5c(cc4c21)OCO5)OCO3 | 1.02 ± 0.021 | 1.08 ± 0.12 | 0.99 ± 0.043 | 1 ± 0.081 | 0.981 ± 0.011
NC12CC3CC(CC(C3)C1)C2 | 0.979 ± 0.028 | 0.944 ± 0.058 | 1.04 ± 0.021 | 0.908 ± 0.34 | 1.025 ± 0.0071
CN(C)C(=O)C(CCN1CCC(O)(c2ccc(Cl)cc2)CC1)(c1ccccc1)c1ccccc1 | 0.892 ± 0.14 | 0.912 ± 0.033 | 0.983 ± 0.019 | 0.982 ± 0.28 | 0.816 ± 0.16
